Assay results: PubChem BioAssay (EPA / NIEHS)
“And” between values parts separate entries of the source, which are not always exact repeats. Equal values may be shown once. Records with an inconclusive call do not appear. A structure can be active in one record and inactive in another. The source made the active and inactive calls. Rule for the calls, unless noted: active = hit-call score of the fitted dose curve at least 0.9, where 1 is the maximum; inactive = score below 0.9.

Legend:
[1] = BSK_4H_Eotaxin3: BioMAP Diversity Plus: 4H Assay for Eotaxin 3 Biomarker Activity (AID 2283000); conditions: primary human endothelial cells (HUVEC); actives raise or lower the signal
Procedure, shortened: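 Chemicals were added to human umbilical vein endothelium cultures, and Eotaxin-3 was quantified by ELISA at 24 h. Values were derived by bidirectional fitting with DMSO serving as negative control and activity baseline.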

[2] = target: human Peroxisome Proliferator-activated Receptor alpha (PPARa), PPARA (gene 5465) (UniProt Q07869); assay: ATG_PPARa_TRANS: Attagene TRANS-FACTORIAL HepG2 Assay for human Peroxisome Proliferator-activated Receptor alpha (PPARa) (AID 2283001; active = hit-call score of the fitted dose curve at least 0.9, where 1 is the maximum;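 for AC50: potency for gain of reporter signal over DMSO so agonist or activator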)
Procedure, shortened: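 HepG2 cells transiently transfected with multiplexed GAL4-UAS reporter units and chimeric NR-Gal4 constructs were dosed for 24 h. Reporter mRNA was measured by RT-PCR with fluorescent labelling and capillary electrophoresis; gain of signal fitted against DMSO.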

[3] = read-out: Intercellular Adhesion Molecule 1 (ICAM1), ICAM1 (gene 3383); assay: BSK_3C_ICAM1: BioMAP Diversity Plus: 3C Assay for Intercellular Adhesion Molecule 1 (ICAM1) Biomarker Activity (AID 2283003); conditions: primary human endothelial cells (HUVEC); actives raise or lower the signal
Procedure, shortened: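 Human vascular endothelial primary cells, 3C conditions, 24 h treatment. ICAM-1 by ELISA.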

[4] = BSK_3C_Proliferation: Cell Proliferation Assessment in the BioMAP Diversity Plus: 3C Assay (AID 2283006); conditions: primary human endothelial cells (HUVEC);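 for AC50: potency may reflect either rise or fall in cell number versus DMSO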
Procedure, shortened: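 Proliferation of human vascular endothelial primary cells after 48 h dosing, quantified as SRB-stained protein at 560 nm relative to DMSO.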

[5] = target: Peroxisome proliferator-activated receptor gamma (Homo sapiens) (UniProt P37231); assay: ATG_PPARg_TRANS: Attagene TRANS-FACTORIAL HepG2 Assay for human Peroxisome Proliferator-activated Receptor-gamma (PPARg) (AID 2283007; active = hit-call score of the fitted dose curve at least 0.9, where 1 is the maximum)
Procedure, shortened: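 HepG2 cells are transiently transfected with GAL4-UAS reporter units driven by chimeric NR-Gal4 fusions and dosed for 24 h. Reporter mRNA is quantified by RT-PCR, 6-FAM labelling, HpaI digestion and capillary electrophoresis. Induction is scored against DMSO.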

[6] = target: Nuclear receptor subfamily 1 group I member 2 (Homo sapiens) (UniProt O75469); assay: ATG_PXR_TRANS: Attagene TRANS-FACTORIAL HepG2 Assay for human Pregnane X Receptor (PXR) (AID 2283008; active = hit-call score of the fitted dose curve at least 0.9, where 1 is the maximum)
Procedure, shortened: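 HepG2 cells transiently transfected with GAL4-UAS reporter units and PXR-Gal4 chimera, exposed 24 h. Reporter mRNA quantified by RT-PCR, fluorescent labelling, HpaI digestion and capillary electrophoresis; gain of signal vs DMSO.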

[7] = target: human RAR-related Orphan Receptor beta (RORb), RORB (gene 6096) (UniProt Q92753); assay: ATG_RORb_TRANS: Attagene TRANS-FACTORIAL HepG2 Assay for human RAR-related Orphan Receptor beta (RORb) (AID 2283010; active = hit-call score of the fitted dose curve at least 0.9, where 1 is the maximum)
Procedure, shortened: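 In this TRANS-format test, human HepG2 cells express chimeric NR-Gal4 fusion proteins driving GAL4-UAS reporters. After 24 h dosing, reporter transcripts are measured by fluorescent RT-PCR/capillary electrophoresis, with DMSO as negative control.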

[8] = read-out: E-selectin (Homo sapiens) (UniProt P16581); assay: BSK_3C_Eselectin: BioMAP Diversity Plus: 3C Assay for Eselectin Biomarker Activity (AID 2283015); conditions: primary human endothelial cells (HUVEC); actives raise or lower the signal;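 note: cell surface E-selectin protein quantified by ELISA 24 h after dosing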
Procedure, shortened: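 ELISA read-out of E-selectin on endothelial monolayers after 24 h chemical treatment. Human umbilical vein primary cells served as the system, with DMSO defining baseline activity for bidirectional fitting.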

[9] = read-out: Interleukin-1 alpha (IL1a), IL1A (gene 3552); assay: BSK_BE3C_IL1a: BioMAP Diversity Plus: BE3C Assay for Interleukin-1 alpha (IL1a) Biomarker Activity (AID 2283016); conditions: primary human bronchial epithelial cells; actives raise or lower the signal
Procedure, shortened: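 Cultures of primary human bronchial epithelial cells receive test chemical. After 24 h, IL-1a is quantified by ELISA, while parallel wells are fixed in TCA and SRB-stained for total protein. Changes in either direction are fitted relative to DMSO.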

[10] = read-out: Monocyte Chemoattractant Protein-1 (MCP1), CCL2 (gene 6347); assay: BSK_3C_MCP1: BioMAP Diversity Plus: 3C Assay for Monocyte Chemoattractant Protein-1 (MCP1) Biomarker Activity (AID 2283017); conditions: primary human endothelial cells (HUVEC); actives raise or lower the signal
Procedure, shortened: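 ELISA read-out of MCP-1 from human umbilical vein endothelial cell cultures harvested 24 h post-dosing. Gain or loss of signal was fitted relative to DMSO.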

[11] = read-out: Monocyte Chemoattractant Protein-1 (MCP1), CCL2 (gene 6347); assay: BSK_4H_MCP1: BioMAP Diversity Plus: 4H Assay for Monocyte Chemoattractant Protein-1 (MCP1) Biomarker Activity (AID 2283018); conditions: primary human endothelial cells (HUVEC); actives raise or lower the signal
Procedure, shortened: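 Readout: MCP-1 ELISA on compound-treated HUVEC, sampled 24 h post-dosing. Baseline and negative control DMSO; bidirectional fit. Overt toxicity checked alongside by sulforhodamine B protein staining at time of biomarker measurement.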

[12] = read-out: Human Leukocyte Antigen - DR isotype (HLADR), HLA-DRA (gene 3122); assay: BSK_3C_HLADR: BioMAP Diversity Plus: 3C Assay for Human Leukocyte Antigen - DR isotype (HLADR) Biomarker Activity (AID 2283019); conditions: primary human endothelial cells (HUVEC); actives raise or lower the signal
Procedure, shortened: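 ELISA readout of surface HLA-DR on human umbilical vein endothelium, taken 24 h after chemical treatment. Gain- and loss-of-signal were both fitted relative to DMSO.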

[13] = read-out: Interleukin-8 (IL8), CXCL8 (gene 3576); assay: BSK_3C_IL8: BioMAP Diversity Plus: 3C Assay for Interleukin-8 (IL8) Biomarker Activity (AID 2283020); conditions: primary human endothelial cells (HUVEC); actives raise or lower the signal
Procedure, shortened: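 Human vascular endothelial cells (umbilical vein) in the 3C system; IL-8 level detected by ELISA at 24 h post-dose, with DMSO as baseline.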

[14] = target: human Retinoic Acid Receptor gamma (RARg), RARG (gene 5916) (UniProt P13631); assay: ATG_RARg_TRANS: Attagene TRANS-FACTORIAL HepG2 Assay for human Retinoic Acid Receptor gamma (RARg) (AID 2283009; active = hit-call score of the fitted dose curve at least 0.9, where 1 is the maximum)
Procedure, shortened: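 HepG2, RARg-GAL4 TRANS system, 24 h exposure; reporter mRNA by RT-PCR + CE fluorescence; increase over DMSO.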

[15] = target: human RAR-related Orphan Receptor gamma (RORg), RORC (gene 6097) (UniProt P51449); assay: ATG_RORg_TRANS: Attagene TRANS-FACTORIAL HepG2 Assay for human RAR-related Orphan Receptor gamma (RORg) (AID 2283011; active = hit-call score of the fitted dose curve at least 0.9, where 1 is the maximum;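 for AC50: potency for induction of reporter transcripts above DMSO so activators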)
Procedure, shortened: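 First, HepG2 liver cells were transfected with GAL4-UAS-driven reporter constructs and the RORg-Gal4 fusion. Next, they were treated with chemical for 24 h. Finally, reporter mRNA was quantified by RT-PCR and capillary electrophoresis, with upward activity fitted against DMSO.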

[16] = target: Retinoic acid receptor RXR-alpha (Homo sapiens) (UniProt P19793); assay: ATG_RXRa_TRANS: Attagene TRANS-FACTORIAL HepG2 Assay for human Retinoid X Receptor alpha (RXRa) (AID 2283012; active = hit-call score of the fitted dose curve at least 0.9, where 1 is the maximum)
Procedure, shortened: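 Cells (HepG2) carried transiently transfected GAL4-responsive reporter units. Following a 24 h chemical incubation, reporter mRNA induction was read via RT-PCR fragment analysis; DMSO served as negative control and baseline.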

[17] = target: human Thyroid Receptor alpha (THRa1), THRA (gene 7067) (UniProt P10827); assay: ATG_THRa1_TRANS: Attagene TRANS-FACTORIAL HepG2 Assay for human Thyroid Receptor alpha (THRa1) (AID 2283014; active = hit-call score of the fitted dose curve at least 0.9, where 1 is the maximum)
Procedure, shortened: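 Reporter transcript induction, read by capillary electrophoresis of 6-FAM-labelled RT-PCR products, reflects activity of a transfected THRa1-Gal4 fusion in HepG2 liver cells. Cells were dosed for 24 h; activity was fitted in the positive direction against DMSO.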

[18] = target: human Peroxisome Proliferator-activated Receptor delta (PPARd), PPARD (gene 5467) (UniProt Q03181); assay: ATG_PPARd_TRANS: Attagene TRANS-FACTORIAL HepG2 Assay for human Peroxisome Proliferator-activated Receptor delta (PPARd) (AID 2283002; active = hit-call score of the fitted dose curve at least 0.9, where 1 is the maximum)
Procedure, shortened: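 HepG2 cells transiently transfected with multiplexed GAL4-UAS reporter units and exogenous chimeric NR-Gal4 proteins; 24 h compound exposure. Reporter mRNA measured by RT-PCR, 6-FAM labelling, HpaI digestion and capillary electrophoresis; gain of signal versus DMSO.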

[19] = target: human Retinoic Acid Receptor beta (RARb), RARB (gene 5915) (UniProt P10826); assay: ATG_RARb_TRANS: Attagene TRANS-FACTORIAL HepG2 Assay for human Retinoic Acid Receptor beta (AID 2283004; active = hit-call score of the fitted dose curve at least 0.9, where 1 is the maximum)
Procedure, shortened: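 Transient transfection of HepG2 with multiple reporter units → chemical dosing, 24 h → total RNA isolation → RT with oligo(dT) → reporter-specific PCR, 6-FAM primer extension, HpaI digest → capillary electrophoresis. Positive direction vs DMSO control.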

[20] = target: human Retinoid X Receptor beta (RXRb), RXRB (gene 6257) (UniProt P28702); assay: ATG_RXRb_TRANS: Attagene TRANS-FACTORIAL HepG2 Assay for human Retinoid X Receptor beta (RXRb) (AID 2283013; active = hit-call score of the fitted dose curve at least 0.9, where 1 is the maximum)
Procedure, shortened: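 Multiplexed TRANS reporter assay in HepG2; 24 h dosing; reporter mRNA by RT-PCR/CE fluorescence; gain-of-signal relative to DMSO.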

Measured: AC50

Sequence of human Thyroid Receptor alpha (THRa1), THRA (gene 7067) (P10827 whole entry, looked up, the tested form may be a part): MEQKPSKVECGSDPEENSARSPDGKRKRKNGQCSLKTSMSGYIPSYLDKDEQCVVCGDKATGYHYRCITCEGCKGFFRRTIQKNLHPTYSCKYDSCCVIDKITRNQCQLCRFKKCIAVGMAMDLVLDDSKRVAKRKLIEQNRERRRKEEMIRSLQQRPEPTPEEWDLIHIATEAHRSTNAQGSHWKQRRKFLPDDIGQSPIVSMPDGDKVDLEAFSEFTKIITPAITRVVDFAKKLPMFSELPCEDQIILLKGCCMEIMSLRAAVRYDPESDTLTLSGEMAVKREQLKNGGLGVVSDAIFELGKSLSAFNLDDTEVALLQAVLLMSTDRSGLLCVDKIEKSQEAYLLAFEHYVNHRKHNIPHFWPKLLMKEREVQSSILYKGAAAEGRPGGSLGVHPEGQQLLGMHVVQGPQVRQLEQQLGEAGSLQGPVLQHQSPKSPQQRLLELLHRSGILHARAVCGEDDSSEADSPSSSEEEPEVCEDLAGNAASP
Sequence of human RAR-related Orphan Receptor gamma (RORg), RORC (gene 6097) (P51449 whole entry, looked up, the tested form may be a part): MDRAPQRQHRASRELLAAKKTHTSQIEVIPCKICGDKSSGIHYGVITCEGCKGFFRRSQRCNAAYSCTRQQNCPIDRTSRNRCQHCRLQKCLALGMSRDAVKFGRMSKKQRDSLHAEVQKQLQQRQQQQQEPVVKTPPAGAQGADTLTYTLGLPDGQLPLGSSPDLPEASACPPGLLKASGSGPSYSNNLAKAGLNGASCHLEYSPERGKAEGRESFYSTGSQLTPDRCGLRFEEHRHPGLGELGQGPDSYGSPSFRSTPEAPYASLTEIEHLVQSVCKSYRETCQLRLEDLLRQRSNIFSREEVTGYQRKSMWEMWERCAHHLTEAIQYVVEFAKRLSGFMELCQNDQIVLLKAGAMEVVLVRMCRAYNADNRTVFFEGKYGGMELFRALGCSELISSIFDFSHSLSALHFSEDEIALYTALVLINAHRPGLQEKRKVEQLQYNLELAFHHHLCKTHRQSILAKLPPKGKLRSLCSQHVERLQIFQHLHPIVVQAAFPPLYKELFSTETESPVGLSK
Sequence of Retinoic acid receptor RXR-alpha (Homo sapiens) (P19793 whole entry, looked up, the tested form may be a part): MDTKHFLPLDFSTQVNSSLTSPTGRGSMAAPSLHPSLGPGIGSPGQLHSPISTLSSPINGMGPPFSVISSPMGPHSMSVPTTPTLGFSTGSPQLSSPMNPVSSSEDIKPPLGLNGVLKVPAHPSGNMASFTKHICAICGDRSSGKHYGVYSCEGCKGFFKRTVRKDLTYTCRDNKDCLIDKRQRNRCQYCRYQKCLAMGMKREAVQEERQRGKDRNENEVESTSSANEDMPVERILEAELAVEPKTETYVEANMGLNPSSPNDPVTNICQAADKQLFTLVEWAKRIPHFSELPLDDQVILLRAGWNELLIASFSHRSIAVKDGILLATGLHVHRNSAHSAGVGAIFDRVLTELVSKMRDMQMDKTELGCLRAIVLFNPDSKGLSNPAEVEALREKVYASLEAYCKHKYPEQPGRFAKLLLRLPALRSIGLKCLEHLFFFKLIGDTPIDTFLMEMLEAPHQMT
Sequence of human Peroxisome Proliferator-activated Receptor alpha (PPARa), PPARA (gene 5465) (Q07869 whole entry, looked up, the tested form may be a part): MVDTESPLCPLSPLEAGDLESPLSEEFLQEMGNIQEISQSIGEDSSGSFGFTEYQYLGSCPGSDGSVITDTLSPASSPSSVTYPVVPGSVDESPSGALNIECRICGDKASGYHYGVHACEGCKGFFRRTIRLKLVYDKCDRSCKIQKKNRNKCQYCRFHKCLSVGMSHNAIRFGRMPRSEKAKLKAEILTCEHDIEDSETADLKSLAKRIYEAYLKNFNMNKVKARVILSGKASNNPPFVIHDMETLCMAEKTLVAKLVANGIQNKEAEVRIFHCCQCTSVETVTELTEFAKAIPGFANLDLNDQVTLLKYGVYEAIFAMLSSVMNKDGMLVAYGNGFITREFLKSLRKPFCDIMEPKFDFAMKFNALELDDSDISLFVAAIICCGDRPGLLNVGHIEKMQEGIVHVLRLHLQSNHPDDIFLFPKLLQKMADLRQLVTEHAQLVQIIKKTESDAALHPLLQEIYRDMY
Sequence of E-selectin (Homo sapiens) (P16581 whole entry, looked up): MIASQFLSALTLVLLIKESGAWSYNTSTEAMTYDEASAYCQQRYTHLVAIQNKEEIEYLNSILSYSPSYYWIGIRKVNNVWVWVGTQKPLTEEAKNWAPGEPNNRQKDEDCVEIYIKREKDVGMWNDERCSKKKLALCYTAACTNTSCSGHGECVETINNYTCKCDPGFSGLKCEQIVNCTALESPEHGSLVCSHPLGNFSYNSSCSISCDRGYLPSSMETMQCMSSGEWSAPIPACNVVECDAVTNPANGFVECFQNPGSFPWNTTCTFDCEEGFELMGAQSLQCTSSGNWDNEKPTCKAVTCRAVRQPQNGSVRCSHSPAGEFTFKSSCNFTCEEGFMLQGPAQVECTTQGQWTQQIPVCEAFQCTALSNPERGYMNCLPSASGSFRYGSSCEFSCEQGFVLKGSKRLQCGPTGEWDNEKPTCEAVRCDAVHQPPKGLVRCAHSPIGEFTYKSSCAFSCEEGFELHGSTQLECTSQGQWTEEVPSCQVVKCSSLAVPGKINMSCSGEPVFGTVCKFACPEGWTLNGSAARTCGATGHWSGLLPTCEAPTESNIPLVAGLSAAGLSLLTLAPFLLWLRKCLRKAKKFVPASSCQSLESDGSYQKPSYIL
Sequence of Nuclear receptor subfamily 1 group I member 2 (Homo sapiens) (O75469 whole entry, looked up, the tested form may be a part): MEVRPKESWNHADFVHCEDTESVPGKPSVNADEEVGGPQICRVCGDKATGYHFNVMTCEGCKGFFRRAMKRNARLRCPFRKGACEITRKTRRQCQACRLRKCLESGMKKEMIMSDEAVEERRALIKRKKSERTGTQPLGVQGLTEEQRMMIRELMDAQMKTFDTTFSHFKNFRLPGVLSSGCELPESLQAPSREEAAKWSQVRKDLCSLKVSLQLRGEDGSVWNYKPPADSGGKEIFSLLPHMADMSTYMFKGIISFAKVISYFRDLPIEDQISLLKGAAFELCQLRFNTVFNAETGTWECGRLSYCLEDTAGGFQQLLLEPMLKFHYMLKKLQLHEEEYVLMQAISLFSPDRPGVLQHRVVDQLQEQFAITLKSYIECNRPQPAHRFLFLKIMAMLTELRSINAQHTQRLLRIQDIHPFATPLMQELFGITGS
Sequence of human RAR-related Orphan Receptor beta (RORb), RORB (gene 6096) (Q92753 whole entry, looked up, the tested form may be a part): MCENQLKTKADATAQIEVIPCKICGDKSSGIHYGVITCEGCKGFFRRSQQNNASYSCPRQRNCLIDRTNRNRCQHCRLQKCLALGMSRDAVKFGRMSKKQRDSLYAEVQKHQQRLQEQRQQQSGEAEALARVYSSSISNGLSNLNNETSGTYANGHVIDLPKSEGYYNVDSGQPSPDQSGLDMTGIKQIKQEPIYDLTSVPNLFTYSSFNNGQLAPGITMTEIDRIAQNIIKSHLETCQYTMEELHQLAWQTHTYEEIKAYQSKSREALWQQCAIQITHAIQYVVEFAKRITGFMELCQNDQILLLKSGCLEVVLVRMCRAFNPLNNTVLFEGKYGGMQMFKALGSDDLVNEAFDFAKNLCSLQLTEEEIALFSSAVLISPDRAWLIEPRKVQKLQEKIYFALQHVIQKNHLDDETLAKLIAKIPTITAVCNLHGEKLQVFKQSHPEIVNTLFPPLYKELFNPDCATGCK
Sequence of human Retinoic Acid Receptor gamma (RARg), RARG (gene 5916) (P13631 whole entry, looked up, the tested form may be a part): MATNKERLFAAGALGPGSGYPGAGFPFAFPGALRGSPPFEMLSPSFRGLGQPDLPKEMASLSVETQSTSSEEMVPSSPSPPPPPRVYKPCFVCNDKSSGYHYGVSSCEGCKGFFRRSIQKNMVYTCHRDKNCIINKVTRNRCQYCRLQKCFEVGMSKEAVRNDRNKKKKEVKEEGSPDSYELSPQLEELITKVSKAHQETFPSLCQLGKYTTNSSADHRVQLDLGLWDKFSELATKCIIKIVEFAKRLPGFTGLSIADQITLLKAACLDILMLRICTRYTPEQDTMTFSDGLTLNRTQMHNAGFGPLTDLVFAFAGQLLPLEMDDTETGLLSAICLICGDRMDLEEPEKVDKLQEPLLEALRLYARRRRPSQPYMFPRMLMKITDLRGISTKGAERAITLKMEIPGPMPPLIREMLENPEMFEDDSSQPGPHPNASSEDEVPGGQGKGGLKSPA
Sequence of human Retinoid X Receptor beta (RXRb), RXRB (gene 6257) (P28702 whole entry, looked up): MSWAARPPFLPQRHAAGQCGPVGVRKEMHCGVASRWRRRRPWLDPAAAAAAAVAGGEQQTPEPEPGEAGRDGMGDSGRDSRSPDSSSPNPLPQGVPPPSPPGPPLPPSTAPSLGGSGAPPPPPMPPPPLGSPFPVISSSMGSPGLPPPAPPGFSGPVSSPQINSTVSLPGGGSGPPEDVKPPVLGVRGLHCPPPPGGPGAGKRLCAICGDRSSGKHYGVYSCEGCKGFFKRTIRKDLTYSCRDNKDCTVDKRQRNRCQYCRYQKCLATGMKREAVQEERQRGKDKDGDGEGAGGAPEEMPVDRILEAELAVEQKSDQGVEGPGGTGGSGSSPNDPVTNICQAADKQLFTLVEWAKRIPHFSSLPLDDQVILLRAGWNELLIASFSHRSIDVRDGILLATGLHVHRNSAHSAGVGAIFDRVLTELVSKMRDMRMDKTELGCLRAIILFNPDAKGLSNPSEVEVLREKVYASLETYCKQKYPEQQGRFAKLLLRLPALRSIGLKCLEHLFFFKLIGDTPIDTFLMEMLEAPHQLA
Sequence of Peroxisome proliferator-activated receptor gamma (Homo sapiens) (P37231 whole entry, looked up, the tested form may be a part): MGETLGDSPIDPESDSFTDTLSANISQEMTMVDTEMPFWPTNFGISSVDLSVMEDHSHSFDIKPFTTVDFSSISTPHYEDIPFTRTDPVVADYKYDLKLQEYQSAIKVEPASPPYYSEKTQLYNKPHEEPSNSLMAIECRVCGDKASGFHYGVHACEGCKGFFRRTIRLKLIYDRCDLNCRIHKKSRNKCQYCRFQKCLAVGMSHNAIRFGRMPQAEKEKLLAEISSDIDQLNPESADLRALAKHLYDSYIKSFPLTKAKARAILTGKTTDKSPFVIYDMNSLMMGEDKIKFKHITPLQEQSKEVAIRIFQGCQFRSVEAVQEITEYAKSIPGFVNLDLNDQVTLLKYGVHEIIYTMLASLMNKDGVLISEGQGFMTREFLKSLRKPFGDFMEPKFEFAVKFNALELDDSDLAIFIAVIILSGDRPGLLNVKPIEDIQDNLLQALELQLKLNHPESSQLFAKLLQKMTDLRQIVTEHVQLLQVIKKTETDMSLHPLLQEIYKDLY

CCCCC(CC)COP(=O)(O)OCC(CC)CCCC (stereo unspecified)
inactive: [1] | [3] | [7] | [8] | [9] | [10] | [11] | [12] | [13]
active: [2] 16.5 µM | [4] 36 µM | [5] 7.51 µM | [6] 15.4 µM

CCO[Si](CCC(F)(F)C(F)(F)C(F)(F)C(F)(F)C(F)(F)C(F)(F)F)(OCC)OCC
not listed: [7] | [18] | [19] | [20]
inactive: all other assays above

CCc1c(Br)c(Br)c(Br)c(Br)c1Br
active: [1] 20 µM | [6] 7.09 µM | [20] 5.94 µM
not listed: [2] | [5] | [15] | [16]
inactive: all other assays above

O=C(O)C(F)(F)C(F)(F)C(F)(F)C(F)(F)C(F)(F)C(F)(F)C(F)(F)C(F)(F)C(F)(F)C(F)F
inactive: [1] | [3] | [19] | [14] | [7] | [17] | [8] | [10] | [11] | [12] | [13]
active: [1] 29.1 µM | [4] 56.7 µM and 47 µM | [5] 25.8 µM | [6] 64.5 µM | [15] 50 µM | [9] 17.8 µM and 14.6 µM | [10] 47.1 µM | [11] 30 µM | [12] 37.5 µM

FC(F)(F)C(F)(F)C(F)(F)C(F)(F)C(F)(F)CCI
active: [4] 30 µM | [5] 73 µM | [20] 35.9 µM
inactive: [1] | [18] | [3] | [19] | [4] | [6] | [14] | [7] | [15] | [16] | [17] | [8] | [9] | [10] | [11] | [12] | [13]

FC(F)(F)C(F)(F)C(F)(F)C(F)(F)CCI
active: [1] 10.6 µM | [5] 36.9 µM | [20] 123 µM
inactive: [1] | [3] | [4] | [5] | [6] | [14] | [7] | [8] | [9] | [10] | [11] | [12] | [13]
